Results filed as inconclusive are left out. A call without a number means that no potency is given here. Activity calls are given as the source filed them. The call rests on the fitted dose curve; in most records, active means well fitted cell-killing curve with a large enough effect; inconclusive means small, poorly fitted or top-dose-only effect; inactive means flat fitted curve, though single readings scatter.
Assay: Vero cells viability qHTS for Zika virus inhibitors (AID 1347167)
Details: cytotoxicity counter-screen (Zika); series mostly up to 45.9 µM
Text: Avindra Nath, Ph.D., National Institute of Neurological Disorders and Stroke (NINDS), Bethesda, MD
Radhakrishnan Padmanabhan, Ph.D., Georgetown University (GU), Washington D.C.
Zika Virus causes congenital defects, including microcephaly and is associated with Guillain-Barre syndrome, eningoencephalitis and myelitis in infected adult. […] Using a target-based approach, we hope to establish a screening paradigm to uncover novel, cell-active NS2B-NS3 protease (Zika Virus) specific inhibitors from NCATS' collection of small molecules using qHTS.
Four assay panel was created to identify potential Zika Virus inhibitors. Namely, (1) GU unlinked NS2B-NS3 AMC tagged protease qHTS, (2) GU unlinked NS2B-NS3 Rhodamine tagged protease qHTS, (3) NINDS linked NS2B-NS3 AMC tagged protease qHTS, (4) NINDS linked NS2B-NS3 Rhodamine tagged protease qHTS. Identified inhibitors were screened against the Vero and HepG2 cell viability assays using CellTiter Glo to exclude cytotoxic compounds.
Early Translation Branch (ETB)
National Center for Advancing Translational Sciences (NCATS), Rockville, MD
National Institute of Health (NIH), Bethesda, Maryland
Vero and HepG2 Cell Viability Assay:
Vero and HepG2 cell cytotoxicity were determined using a luminescent readout with CellTiter Glo reagent (Promega, Madison, WI), which is based on measuring the ATP content within cells. Briefly, 4 microL of Vero or HepG2 cells at 2.5 x 10^5 cells/mL in DMEM containing 4% FBS were dispensed into 1536-well solid bottom tissue treated white plate using a Multidrop Combi dispenser (Thermo Scientific). Plates were incubated at 37 degrees C, 95% humidity, and 5% CO2 overnight to allow for cell attachment. Compounds were dissolved in DMSO at different concentrations and transferred via pintool (Wako Automation), for a final concentration of 0.029 µM - 57 microM. Plates were again incubated for 24 to 48 hours, followed by a 2 microL addition of CellTiter Glo. Finally, plates were incubated for 30 minutes at 37 degrees C and 5% CO2 before being read on a ViewLux (Perkin Elmer) for luminescence.

| SMILES | Potency |
| --- | --- |
| C[C@H](NC(=O)C(=O)Nc1ccccc1C(C)(C)C)C(=O)N[C@@H](CC(=O)O)C(=O)COc1c(F)c(F)cc(F)c1F | inactive |
| CN(C)c1cc(NC(=O)CNC(C)(C)C)c(O)c2c1C[C@@H]1C[C@H]3[C@H](N(C)C)C(=O)C(C(N)=O)=C(O)[C@@]3(O)C(=O)C1=C2O | inactive |
| NC(=O)c1cccc2[nH]c(-c3ccc([C@H]4CCCN4)cc3F)nc12 | inactive |
| Cc1ccn(-c2ccc(-c3ncco3)cc2)c(=O)c1-c1ccc2nc(N)ncc2c1 | inactive |
| NC(=O)c1ccc2nc(-c3ccc(Oc4ccc(Cl)cc4)cc3)[nH]c2c1 | inactive |
| O=c1cc(-c2ccccc2)oc2cc(O)c(O)c(O)c12 | inactive |
| CC1CCC(C(=O)N(c2cc(C#CC(C)(C)C)sc2C(=O)O)C2CCC(O)CC2)CC1 (stereo not given) | inactive |
| COc1ccc2cc(-c3nc(-c4ccc(S(C)=O)cc4)[nH]c3-c3ccncc3)ccc2c1 (stereo not given) | inactive |
| CS(=O)c1ccc(-c2nc(-c3ccc(F)cc3)c(-c3ccncc3)[nH]2)cc1 (stereo not given) | inactive |
| CC(=O)Nc1ccc([C@H](C)C(=O)Nc2ncc(C(C)C)s2)cc1 | inactive |
